Active and inactive are the calls of the source.
Experiments:
[1] = target: Albumin (Bos taurus) (UniProt P02769); assay: compounds binding labelled BSA control protein – biochemical, small-molecule microarray, Alexa647 label, 635/667 nm fluorescence, artefact control for SMM control protein annotation, profiling panel (AID 1118); settings: BSA-A647 binding, fluorescence 635 nm, higher = more signal;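 also: score merges 667 nm emission intensity and signal-to-noise per printed compound spot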
[2] = probe aXIP binding to arrayed compounds – biochemical, NeuroSMM set, 635/667 nm fluorescence, primary screen (AID 1119); settings: small-molecule microarray, higher = more signal, called active from +8 up or from −8 down;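 also: probe is the protein aXip251-270 applied at 1 µg/mL to compound-printed slides; binding of probe to printed compounds measured as 667 nm fluorescence plus signal to noise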
[3] = probe aNOTCH3 binding on compound microarray – biochemical, small-molecule microarray, 635/667 nm fluorescence, primary screen (AID 1120); settings: higher = more signal;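 also: probe is a biotin-tagged antibody raised against NOTCH3 rather than NOTCH3 protein; score merges spot fluorescence near 667 nm with spot signal to noise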
[4] = probe aNOTCH2 binding on compound microarray – biochemical, small-molecule microarray, 635/667 nm fluorescence, primary screen (AID 1121); settings: higher = more signal;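 also: score merges feature fluorescence read at 667 nm with its signal to noise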
[5] = target: Carbonic anhydrase 2 (Homo sapiens) (UniProt P00918); assay: compounds binding carbonic anhydrase 2 – biochemical, small-molecule microarray, Alexa647-labelled CAII, profiling panel (AID 1122); settings: CAII-A647 binding fluorescence, higher = more signal
[6] = COS7 lysate on small-molecule microarray, probe aHis, 635 nm (AID 1123); settings: COS7 cell lysate, fluorescence, higher = more signal;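 also: z-score combines 667nm fluorescence intensity with signal-to-noise per printed compound spot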
[7] = probe aLAP1 signal on lysate-treated microarray – cell lysate, small-molecule microarray, COS7 lysate, primary screen (AID 1124); settings: probe aLAP1, fluorescence, higher = more signal;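 also: lysate comes from COS7 cells expressing LAP1 and is applied at 0.3 µg/mL; score merges spot fluorescence near 667 nm with signal-to-noise over triplicate slides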
[8] = system: Sam68 (KHDRBS1); assay: compounds binding KHDRBS1 protein – biochemical, small-molecule microarray, 635 nm fluorescence, primary screen (AID 1125); settings: higher = more signal;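 also: score merges 667 nm channel intensity with signal to noise over triplicate slides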
[9] = system: Chordin-like protein 2 (CHRDL2); assay: compounds binding chordin-like 2 – biochemical, small-molecule microarray, 635 nm fluorescence, primary screen (AID 1126); settings: fluorescence 635 nm, higher = more signal;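 also: printed compound slides probed with Chrdl2 protein at 4 µg/mL for 1 h at 4 C; score merges 667 nm emission intensity with signal to noise over three replicate slides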
[10] = target: Concanavalin-A (Canavalia ensiformis) (UniProt P02866); assay: compounds binding concanavalin A lectin – biochemical, small-molecule microarray, Alexa647 label, 635 nm, artefact control for SMM control protein annotation, primary screen (AID 1127); settings: ConA-A647 binding fluorescence, higher = more signal;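 also: z combines 667 nm emission intensity with signal-to-noise across three replicate slides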
Chain of Concanavalin-A (Canavalia ensiformis) (P02866 whole entry, looked up): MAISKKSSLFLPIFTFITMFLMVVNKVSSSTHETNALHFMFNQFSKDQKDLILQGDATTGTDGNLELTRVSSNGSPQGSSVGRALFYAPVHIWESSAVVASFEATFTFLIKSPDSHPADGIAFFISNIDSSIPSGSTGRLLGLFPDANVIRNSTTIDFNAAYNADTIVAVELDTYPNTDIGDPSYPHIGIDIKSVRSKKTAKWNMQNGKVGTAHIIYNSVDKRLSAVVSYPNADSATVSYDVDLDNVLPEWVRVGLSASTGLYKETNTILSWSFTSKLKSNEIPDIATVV

[11] = compounds binding Alexa647 anti-His antibody – biochemical, small-molecule microarray, 635 nm fluorescence, artefact control for SMM control protein annotation, primary screen (AID 1128); settings: higher = more signal;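 also: score merges feature fluorescence with signal-to-noise for each printed compound spot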
[12] = system: Human papillomavirus type 1a E7 protein (residues 1-88); assay: HPV1a E7 small-molecule binders, primary screen, biochemical, small-molecule microarray, residues 1-88, 635 nm (AID 1129); settings: small-molecule microarray binding, fluorescence 635 nm; higher = more signal
[13] = target: Focal adhesion kinase 1 (Homo sapiens) (UniProt Q05397); assay: PTK2 protein binding on printed compound slides – biochemical, small-molecule microarray, 635/667 nm fluorescence, BSA, DTT, primary screen (AID 1130); settings: 635 nm fluorescence, higher = more signal;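 also: composite of spot emission at 667 nm and signal to noise over triplicate slides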
Chain of Focal adhesion kinase 1 (Homo sapiens) (Q05397 whole entry, looked up): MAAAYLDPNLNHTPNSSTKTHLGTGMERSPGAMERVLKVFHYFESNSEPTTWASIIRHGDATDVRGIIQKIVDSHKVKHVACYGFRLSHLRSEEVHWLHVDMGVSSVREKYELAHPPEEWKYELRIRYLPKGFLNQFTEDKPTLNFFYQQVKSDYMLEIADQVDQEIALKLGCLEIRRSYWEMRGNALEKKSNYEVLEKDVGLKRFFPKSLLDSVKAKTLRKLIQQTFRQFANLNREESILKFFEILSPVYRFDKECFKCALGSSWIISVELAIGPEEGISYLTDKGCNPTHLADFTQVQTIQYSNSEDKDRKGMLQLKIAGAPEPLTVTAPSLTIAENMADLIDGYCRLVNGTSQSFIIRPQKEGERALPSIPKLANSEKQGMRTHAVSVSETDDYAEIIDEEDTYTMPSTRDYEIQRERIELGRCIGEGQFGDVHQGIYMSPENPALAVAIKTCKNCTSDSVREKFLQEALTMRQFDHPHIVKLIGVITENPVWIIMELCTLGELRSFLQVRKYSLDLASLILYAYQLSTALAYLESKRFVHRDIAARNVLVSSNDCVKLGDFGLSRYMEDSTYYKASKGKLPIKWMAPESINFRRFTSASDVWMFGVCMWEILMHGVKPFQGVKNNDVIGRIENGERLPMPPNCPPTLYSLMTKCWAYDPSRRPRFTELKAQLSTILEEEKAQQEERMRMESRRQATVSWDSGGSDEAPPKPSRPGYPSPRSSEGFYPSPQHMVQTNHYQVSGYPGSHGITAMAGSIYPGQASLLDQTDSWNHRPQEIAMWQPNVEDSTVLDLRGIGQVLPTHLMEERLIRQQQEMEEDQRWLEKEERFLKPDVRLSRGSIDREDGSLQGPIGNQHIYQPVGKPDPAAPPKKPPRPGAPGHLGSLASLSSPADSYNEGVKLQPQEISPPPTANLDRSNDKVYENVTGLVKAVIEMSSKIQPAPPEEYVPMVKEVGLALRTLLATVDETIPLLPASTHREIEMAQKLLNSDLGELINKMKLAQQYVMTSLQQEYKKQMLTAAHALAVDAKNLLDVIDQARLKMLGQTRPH

[14] = system: Fibrinogen (Alexa647-labelled); assay: Alexa647-fibrinogen binding to printed small molecules – biochemical, small-molecule microarray, 635/667 nm fluorescence, artefact control for SMM control-protein annotation, profiling panel (AID 1131); settings: fibrinogen-A647 binding fluorescence, higher = more signal;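 also: z-score merges 667 nm fluorescence with per-spot signal-to-noise over triplicate slides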
[15] = target: Follistatin (Homo sapiens) (UniProt P19883); assay: FST protein binding to printed compounds – biochemical, small-molecule microarray, 635/667 nm fluorescence, primary screen (AID 1132); settings: 635 nm fluorescence, higher = more signal
Chain of Follistatin (Homo sapiens) (P19883 whole entry, looked up): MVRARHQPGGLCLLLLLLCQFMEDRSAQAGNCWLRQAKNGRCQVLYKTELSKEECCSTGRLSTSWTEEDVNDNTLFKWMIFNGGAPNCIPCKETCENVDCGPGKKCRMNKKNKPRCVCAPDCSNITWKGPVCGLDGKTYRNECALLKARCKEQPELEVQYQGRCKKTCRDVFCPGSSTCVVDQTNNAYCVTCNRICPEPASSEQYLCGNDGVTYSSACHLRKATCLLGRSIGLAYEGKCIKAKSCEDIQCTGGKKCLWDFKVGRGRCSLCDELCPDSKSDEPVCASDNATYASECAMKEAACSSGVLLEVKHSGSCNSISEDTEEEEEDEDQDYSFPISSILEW

[16] = target: Fibroblast growth factor 2 (Homo sapiens) (UniProt P09038); assay: basic fibroblast growth factor binding to printed compounds – biochemical, small-molecule microarray, 635/667 nm fluorescence, primary screen (AID 1133); settings: FGF2, fluorescence 635/667, higher = more signal
Chain of Fibroblast growth factor 2 (Homo sapiens) (P09038 whole entry, looked up): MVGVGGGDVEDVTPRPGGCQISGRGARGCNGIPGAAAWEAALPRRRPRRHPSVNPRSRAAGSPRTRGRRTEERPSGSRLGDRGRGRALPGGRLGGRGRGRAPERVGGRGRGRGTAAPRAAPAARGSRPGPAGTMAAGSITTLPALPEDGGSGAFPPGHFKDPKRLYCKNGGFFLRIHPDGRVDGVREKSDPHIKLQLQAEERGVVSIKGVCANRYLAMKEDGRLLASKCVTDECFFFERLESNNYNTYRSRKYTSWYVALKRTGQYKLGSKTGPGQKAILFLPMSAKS

[17] = JC-1 mitochondrial potential readout, lung cancer cells – cell-based, A549, JC-1 fluorescence, basal, 24 h, 100 nL, profiling panel (AID 1138); settings: higher = more signal;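 also: A549 lung adenocarcinoma cells under basal conditions with no added stimulus; test concentration not given here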
[18] = system: Lefty1; assay: Lefty1 protein binding to printed compounds – biochemical, small-molecule microarray, 635/667 nm fluorescence, primary screen (AID 1139); settings: fluorescence 635/667, higher = more signal
[19] = system: wheat germ agglutinin (Triticum aestivum), Alexa647-labelled; assay: Alexa647-WGA lectin binding to printed small molecules – biochemical, small-molecule microarray, 635/667 nm fluorescence, artefact control for SMM control-protein annotation, profiling panel (AID 1140); settings: WGA-A647 binding, 635 nm fluorescence, higher = more signal;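 also: score merges 667 nm feature emission with signal to noise over triplicate slides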
[20] = target: Luciferin 4-monooxygenase (Photinus pyralis) (UniProt P08659); assay: inhibition of purified Photinus pyralis luciferase – biochemical, luminescence, purified enzyme, 2006 set, primary screen (AID 1141); settings: purified firefly luciferase, SteadyGlo luminescence, 30 min; higher = more signal, called active from +8 up or from −8 down;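 also: cell-free assay with purified firefly luciferase at 100 ng per well in PBS; test concentration not given here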
Chain of Luciferin 4-monooxygenase (Photinus pyralis) (P08659 whole entry, looked up): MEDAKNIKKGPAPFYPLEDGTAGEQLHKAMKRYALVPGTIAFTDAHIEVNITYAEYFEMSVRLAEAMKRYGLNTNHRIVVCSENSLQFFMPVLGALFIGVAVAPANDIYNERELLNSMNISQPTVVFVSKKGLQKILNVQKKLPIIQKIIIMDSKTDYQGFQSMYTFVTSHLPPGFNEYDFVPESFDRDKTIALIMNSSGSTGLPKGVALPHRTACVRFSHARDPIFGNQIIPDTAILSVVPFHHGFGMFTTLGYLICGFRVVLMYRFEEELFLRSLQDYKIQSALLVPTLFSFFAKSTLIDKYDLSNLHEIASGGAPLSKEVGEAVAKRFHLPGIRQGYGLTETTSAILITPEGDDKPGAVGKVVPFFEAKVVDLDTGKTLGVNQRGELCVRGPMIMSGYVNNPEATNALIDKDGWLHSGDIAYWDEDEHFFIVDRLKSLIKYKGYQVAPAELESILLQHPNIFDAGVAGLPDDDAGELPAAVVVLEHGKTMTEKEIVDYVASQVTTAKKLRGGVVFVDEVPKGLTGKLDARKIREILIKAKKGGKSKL

Chain of Albumin (Bos taurus) (P02769 whole entry, looked up): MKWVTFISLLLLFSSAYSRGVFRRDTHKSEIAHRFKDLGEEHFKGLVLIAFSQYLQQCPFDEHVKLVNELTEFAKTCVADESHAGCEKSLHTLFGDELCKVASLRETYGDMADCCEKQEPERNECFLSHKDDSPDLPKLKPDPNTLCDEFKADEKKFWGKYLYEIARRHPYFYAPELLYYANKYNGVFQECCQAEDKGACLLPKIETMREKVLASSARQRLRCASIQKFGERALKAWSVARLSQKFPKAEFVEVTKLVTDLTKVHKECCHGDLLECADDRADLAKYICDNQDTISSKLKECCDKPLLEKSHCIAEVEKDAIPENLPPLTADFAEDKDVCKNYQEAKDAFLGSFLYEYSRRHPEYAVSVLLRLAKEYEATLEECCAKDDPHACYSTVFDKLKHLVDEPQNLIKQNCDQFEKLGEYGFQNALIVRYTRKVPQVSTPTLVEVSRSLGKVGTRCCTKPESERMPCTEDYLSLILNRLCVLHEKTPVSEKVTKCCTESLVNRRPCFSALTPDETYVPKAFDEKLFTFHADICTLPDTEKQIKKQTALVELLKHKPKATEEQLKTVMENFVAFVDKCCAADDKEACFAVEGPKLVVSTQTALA

Compound | composite z-score [1] | composite Z-score [2] | composite z-score [3] | composite z-score [4] | composite z-score [5] | composite z-score [6] | composite z-score [7] | composite z-score [8] | composite z-score [9] | composite z-score [10] | composite z-score [11] | composite z-score [12] | composite z-score [13] | composite z-score [14] | composite z-score [15] | composite z-score [16] | z-score [17] | composite z-score [18] | composite z-score [19] | z-score [20]
Cc1ccc(C(C)CC(O)C2C=CC3C(=O)NC(=O)C3N2Nc2ccccn2)o1 (stereo not given) | -0.5 | 0.598 (inactive) | 0.237 | -0.106 | 0.887 | 0.305 | 0.149 | 0.259 | 0.676 | -0.336 | 1.17 | -0.722 | -0.121 | -0.633 | 0.709 | 0.243 | 0.839 | 0.643 | -0.0217 | -2.19 (inactive)
CCN(CC)c1ccc(N2CC=CC34O[C@@H]5/C=C\CCCOC(=O)C5[C@H]3C(=O)N(CCCO)[C@@H]4C2=O)cc1 (stereo not given in full) | -1.05 | 0.895 (inactive) | -0.373 | -0.104 | 0.935 | 3.01 | 2.3 | 0.244 | -1.83 | -0.77 | 1.54 | -0.231 | -0.426 | -0.928 | -1.05 | -0.942 | 0.614 | -0.5 | -0.137 | -0.826 (inactive)
COC(=O)[C@@]1(Cc2ccc(OC)cc2)[C@H]2c3cc(C(=O)N4CCCC4)n(C[C@H](O)CO)c3C[C@H]2CN1C(=O)c1ccccc1 | 0.947 | 0.509 (inactive) | 0.0824 | 0.0817 | 0.869 | 1.62 | 0.226 | -0.0743 | -0.229 | 0.556 | 0.39 | 0.339 | 0.493 | 0.276 | -0.319 | -0.411 | 0.605 | -0.752 | 1.02 | 1.84 (inactive)
C=C[C@H](OC)[C@@H](OC(=O)Nc1ccc(SC)cc1)c1ccc(OCCO)cc1 | 0.383 | 0.651 (inactive) | -0.15 | -0.0956 | 0.503 | 1.45 | 0.503 | 0.904 | 0.0669 | 0.713 | 3.12 | 1.22 | 0.39 | -0.332 | 0.236 | 0.453 | -1.56 | -0.444 | 0.833 | -1.94 (inactive)
C=CCN1Cc2ccccc2C[C@@]2(COC(c3ccc(OCCCO)cc3)=N2)C1=O | -0.476 | 0.0425 (inactive) | 0.0596 | 0.0965 | 0.598 | 2.14 | 0.547 | 0.811 | 1.12 | 0.85 | 0.131 | 1.2 | 0.92 | 0.526 | 1.15 | 0.788 | 1.67 | 0.374 | 0.41 | -1.62 (inactive)
C=CCC(OC(C)=O)[C@@H]1[C@@H](N(Cc2cc3ccccc3o2)C(=O)c2ccc(C)cc2)c2cc(OCCCO)ccc2N1C(=O)c1ccc(-c2ccccc2)cc1 (stereo not given in full) | -0.0944 | 0.0882 (inactive) | 0.102 | -0.18 | 0.0677 | 0.263 | -0.161 | 0.318 | 0.073 | -0.0198 | -0.277 | 0.0357 | 0.13 | 0.122 | 0.714 | -0.206 | 0.291 | 0.239 | 0.107 | 0.352 (inactive)
C=C(COC)C(=O)CC[C@@H](OC(=O)c1ccccc1-c1ccccc1C(=O)O)c1ccc(CO)o1 | -0.651 | 0.082 (inactive) | -0.154 | -0.0817 | 0.309 | 1.77 | 0.447 | 0.504 | 1.24 | 0.865 | 1.73 | 0.339 | 0.0109 | -0.363 | 1.05 | 1.81 | -0.789 | 1.56 | -0.407 | -3.78 (inactive)
C=C(C)[C@@H]1CC=C(C(O)C2C=CC3C(=O)N(Cc4ccccc4)C(=O)C3N2n2cnnc2)CC1 (stereo not given in full) | 0.936 | -0.619 (inactive) | 0.0297 | -0.0907 | 0.751 | 0.341 | -0.24 | -0.0341 | -0.918 | 0.317 | -0.087 | -0.124 | 0.0147 | 0.818 | 0.507 | -0.759 | -1.11 | 0.551 | 1.19 | 1.67 (inactive)
C/C=C/[C@H](CCn1cc([C@H](O)c2ccccc2)nn1)[Si](C)(C)c1ccc(OC)cc1 | -0.7 | -0.0164 (inactive) | -0.359 | -0.181 | 0.017 | -0.092 | 0.612 | -0.971 | -0.4 | -0.971 | 0.382 | -0.559 | -0.3 | -1.17 | -0.735 | -0.997 | 0.45 | -0.781 | -0.777 | 0.173 (inactive)
C=CCOC(=O)[C@H]1[C@@H]2C(=O)O[C@@H](c3ccccc3)[C@@H](c3ccccc3)N2[C@@H](c2ccc(OCCOC(=O)[C@@H]3C[C@@H]4C(=O)NCC(=O)N4[C@@H]3c3ccc(O)cc3)cc2)[C@]12C(=O)Nc1ccc(I)cc12 | 0.733 | 1.05 (inactive) | 0.0435 | -0.0583 | 0.647 | 1.71 | 0.888 | 1.3 | 1.09 | 1.14 | 1.59 | 1.22 | 2.17 | 0.597 | 1.41 | 1.65 | -1.17 | 1.24 | 0.763 | -0.978 (inactive)
COCCOC(=O)N1C(=O)[C@@]2(c3cc(C#CC4=CCCCC4)ccc31)[C@H](c1ccc(OCCO)cc1)N1[C@H](c3ccccc3)[C@H](c3ccccc3)OC(=O)[C@H]1[C@@H]2C(=O)Nc1nc2ccccc2s1 | 0.539 | 0.657 (inactive) | 0.151 | -0.0483 | 0.154 | 0.999 | 0.664 | 1.31 | 1.29 | 1.09 | 0.317 | 1.18 | 0.358 | 0.929 | 1.19 | 0.571 | -2.19 | 0.982 | 0.53 | -2.79 (inactive)

Source: PubChem BioAssay
